Data reported in ChEMBL document CHEMBL3988442, “University of Dundee, Small-Polar-MMV Screening Library” (2021).

Assays:
[1] = biological target: T1, Aspartate--tRNA(Asp/Asn) ligase (Mycobacterium tuberculosis (strain ATCC 25618 / H37Rv)) (UniProt P9WFW3); experiment: Assay for Asp RNA synthetase-1 from Mycobacterium tuberculosis; format: functional; set-up: scale not given: direction of the effect not stated beside the values; conditions: 30 µM; also: in the data most compounds retested in dose-response had high values
T1 sequence (whole entry): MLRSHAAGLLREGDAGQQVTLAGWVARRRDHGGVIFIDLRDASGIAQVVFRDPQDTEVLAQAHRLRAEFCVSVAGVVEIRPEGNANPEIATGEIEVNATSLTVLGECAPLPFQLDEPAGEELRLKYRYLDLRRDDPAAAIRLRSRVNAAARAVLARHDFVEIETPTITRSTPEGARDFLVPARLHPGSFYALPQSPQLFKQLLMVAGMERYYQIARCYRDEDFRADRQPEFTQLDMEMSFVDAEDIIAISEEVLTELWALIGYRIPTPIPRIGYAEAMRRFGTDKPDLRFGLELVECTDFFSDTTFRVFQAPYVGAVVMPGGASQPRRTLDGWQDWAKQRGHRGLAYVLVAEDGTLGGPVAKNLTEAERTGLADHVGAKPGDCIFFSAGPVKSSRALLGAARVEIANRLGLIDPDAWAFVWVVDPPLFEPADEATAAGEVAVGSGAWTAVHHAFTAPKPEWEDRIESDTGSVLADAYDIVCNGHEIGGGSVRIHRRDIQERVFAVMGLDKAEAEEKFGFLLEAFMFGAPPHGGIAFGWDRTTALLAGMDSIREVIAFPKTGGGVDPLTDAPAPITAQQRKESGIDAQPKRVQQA

[2] = biological target: Shiga toxin 2 (Escherichia coli O157:H7) (UniProt P09385+P09386); experiment: E. coli 0.157:H7 Shiga Toxin SOP - stx2 screening assay; format: functional; set-up: scale not given: direction of the effect not stated beside the values; conditions: 30 µM

Row | Compound | Percent Effect [1] [%] | Percent Effect [2] [%]
1 | COCCN1CCN(C(=O)c2cc(C(C)C)on2)[C@H]2CS(=O)(=O)C[C@H]21 | -3.12 | -5.69
2 | CCc1nc(C2CCCN2C(=O)c2ccc3c(c2)nnn3CC)no1 (stereo not drawn) | -5.04 | 1.14
3 | COc1cccn(CC(=O)N(C)Cc2ccoc2)c1=O | -1.64 | 5.29
4 | CCc1csc(C2CCCN(C(=O)c3cnn(CC)c3)C2)n1 (stereo not drawn) | 0.0599 | -7.95
5 | COc1ccc(CCN2CCC(N3CCN(C)C3=O)CC2)cc1 | -1.97 | 0.371
6 | Cc1ncnc2c1CCN(Cc1ccc3c(c1)OCO3)CC2 | -0.729 | -19.3
7 | Cc1ccc(S(=O)(=O)N2CCOc3ccccc32)cc1C(=O)O | -1.83 | -32.8
8 | CC(C)C1CN(c2ncc(F)cn2)CCC(=O)N1Cc1ccc(F)cc1 (stereo not drawn) | 1.56 | -4.93
9 | CCc1nc(CN2CCN(C(=O)CCc3ccccc3)CC2)cs1 | -4.18 | -33.2
10 | O=C(NCc1cnc2n1CCN(CC1CC1)CC2)C1CCC1 | -5.77 | 7.18
11 | O=C(NCc1nnc2n1CCC2)N(Cc1ccco1)C1CC1 | 1.06 | -5.54
12 | COCCN1CCC(CNC(=O)C2(c3cc(C)cc(C)c3)CCC2)C1 (stereo not drawn) | -0.337 | 20.8
13 | CC1=Nc2c(c(=O)[nH]n2C(C)C)C(c2ccccc2)S1 (stereo not drawn) | 1.45 | 1.24
14 | C[S+]([O-])c1nncn1CC(=O)c1ccc(Cl)c(Cl)c1 (stereo not drawn) | 1.03 | -25.1
15 | CCc1nc(C2CCCN(C(=O)c3cnn(CC)c3)C2)no1 (stereo not drawn) | 2.22 | 3.55
16 | N#CCSCCCN1CCCN(C(=O)c2ccccc2)CC1 | -4.83 | -31.2
17 | CCCSCC(=O)NS(=O)(=O)c1ccc2c(c1)OCCO2 | -3.99 | 19.7
18 | CCc1noc(C)c1C(=O)N(C)Cc1ncc(C)c(OC)c1C | -1.73 | 16.8
19 | CC(C)c1noc(CCCC(=O)N2CCC(Cc3cccnc3)CC2)n1 | -0.0571 | 0.87
